In the library only some 8.1% were active in any assay of this set; here they are far more common.
ClpP mod – qHTS Assay for Activators of ClpP; ATP-dependent Clp protease proteolytic subunit (Bacillus subtilis (strain 168)), P80244; purified B. subtilis ClpP, FRET peptide cleavage, 20 min; Potency, µM (top dose mostly 57.5 µM), inactives show at the top dose activity change, negative = active; 340,000 compounds, 1.9% hits; active = well fitted falling curve with a large enough effect; inconclusive = small, poorly fitted or top-dose-only effect; inactive = no such curve, though single readings can be large or run the other way; note: potency is the fitted concentration of half-maximal effect; the source files actives as falling curves though it sought activators and does not explain the sign; nearly all actives have a fitted effect of over 65% in size
Target sequence (P80244 whole entry, looked up): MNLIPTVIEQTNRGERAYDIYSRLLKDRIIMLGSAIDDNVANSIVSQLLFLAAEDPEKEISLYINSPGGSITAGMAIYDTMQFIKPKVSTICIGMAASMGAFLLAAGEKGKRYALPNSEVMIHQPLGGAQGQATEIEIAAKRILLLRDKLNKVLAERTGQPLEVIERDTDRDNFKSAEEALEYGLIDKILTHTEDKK
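FRET quenching reversal measured ClpP activation: 10 microg/mL B. subtilis ClpP at pH 8 with the FRET-FV decapeptide, read at 430 nm after 320 nm excitation. The 20-min minus 0-min signal was scaled between DMSO/no-enzyme wells and ADEP (5.8 microM final).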
RORgamma inh – blocks mouse ROR gamma transcriptional activity | 310,000 compounds, 5.4% hits | P51450 | Drosophila S2 Gal4-RORgamma UAS-luciferase reporter, 20 h | AID 2551 | Potency, µM (highest dose often 53.6 µM), inactives show at the top dose activity change, negative = inhibition, actives largely listed as inhibitors; note: potency is the fitted concentration of half-maximal effect; % is set by controls: 0 for no effect and ±100 for the full control effect; nearly all actives have a fitted effect of over 60% in size
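A Gal4/UAS one-hybrid system in insect cells: metallothionein-promoter Gal4–ROR gamma fusion plus Photinus luciferase reporter. Copper sulfate 700 uM final, 20 hr ambient incubation, luminescent detection after 10 min with reagent.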
Epigenetic reg – regulators of epigenetic silencing causing reporter derepression in mouse cells. murine LDR cells, GFP reporter derepression, 30 h. Potency, µM (titrated, usually from 53.9 µM), inactives show at the highest dose GFP activation, actives largely listed as activators. 280,000 compounds, 0.2% hits; note: potency is the fitted concentration of half-maximal effect; % of control where 0% means no effect; nearly all actives have a fitted effect of over 60% in size
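Reporter derepression read as number of fluorescent GFP-positive objects, 20-120 um in size, counted by laser-scanning cytometer. Mouse LDR line with an epigenetically silenced CMV-GFP locus; compound incubation 30 h, 37 C.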
VP16 counter – Gal4-VP16 reporter inhibition counter-screen. Drosophila S2 Gal4-VP16 UAS-luciferase, luminescence, 20 h. Potency, µM (series often up to 53.6 µM), without a hit: at the highest dose activity, negative = inhibition, hits mostly inhibitors. 310,000 compounds, 3.5% hits;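 note: Gal4-VP16 expression switched on by copper sulfate through the metallothionein promoter; potency is the fitted concentration of half-maximal effect; % is set by controls: 0 for no effect and ±100 for the full control effect; nearly all actives have a fitted effect of over 50% in size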
PINK1 expr mod – modulators of PINK1 expression | 410,000 compounds, 0.2% hits | PINK1 immunofluorescence, high-content cytometry, 24 h | Potency, µM (highest dose often 76.6 µM), without a hit: at the top dose activation (PINK1 increase), actives largely listed as activators; active = well fitted activation curve with a large enough effect; inconclusive = small, poorly fitted or top-dose-only effect; cell line not stated here; note: potency is the fitted concentration of half-maximal effect; % of control where 0% means no effect; nearly all actives have a fitted effect of over 65% in size
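Measures PINK1 amount and localization on or inside mitochondria by immunofluorescence. Stable cells get compounds at 5 concentrations for 24 hours before fixation and staining; CCCP controls included.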
Sfp PPTase inh – inhibitors of Bacillus subtilis Sfp phosphopantetheinyl transferase | Q9F4F7 | 310,000 compounds, 3.5% hits | Potency, µM, inactives show largest response in the series, negative = inhibition, actives largely listed as inhibitors | AID 1490 | Biochemical Sfp PPTase activity, qHTS;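 note: the enzyme is Sfp with the accession as filed and its product quenches rhodamine fluorescence; potency is the fitted concentration of half-maximal effect; 0% = enzyme reaction without inhibitor and -100% = no enzyme wells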
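With Hepes-Na pH 7.6 buffer containing 10 mM MgCl2, Sfp (15 nM) modified BHQ-2-YbbR (12.5 uM) using rhodamine-CoA (5 uM). Two reads 30 minutes apart at 525/598 nm yielded each well's rate.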
Sfp PPTase conf – confirmation of Bacillus subtilis Sfp PPTase inhibitors | shares compounds with Sfp PPTase inh | Sfp PPTase enzymatic assay, qHTS titration | Potency, µM (series often up to 114 µM), inactives show at the top dose activity change, negative = inhibition, most hits filed as inhibitors | 380 compounds, 79% hits | AID 2701;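 note: potency is the fitted concentration of half-maximal effect; plate controls were uninhibited Sfp reaction for no effect and no enzyme control for full effect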
Target sequence (Q9F4F7 whole entry, looked up): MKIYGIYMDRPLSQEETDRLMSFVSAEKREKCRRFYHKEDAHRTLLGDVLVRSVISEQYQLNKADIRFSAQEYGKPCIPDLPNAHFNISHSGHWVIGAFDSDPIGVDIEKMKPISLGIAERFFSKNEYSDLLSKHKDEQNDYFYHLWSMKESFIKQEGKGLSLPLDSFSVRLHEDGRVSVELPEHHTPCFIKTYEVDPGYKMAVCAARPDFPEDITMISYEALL
Sfp PPTase gel – Inhibits Bacillus subtilis Sfp phosphopantetheinyl transferase | shares compounds with Sfp PPTase inh | purified Sfp, gel-based phosphopantetheinylation read-out | Potency, µM, actives largely listed as inhibitors | 210 compounds, 20% hits | AID 2707;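 active = potency below 100 µM; inconclusive = dose-dependent response but potency above 100 µM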;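 note: band intensities scaled against SCH202676 control wells before curve fitting; potency is an IC50 for inhibitors of Sfp transfer activity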
* = called active by the depositor; i = inactive; ? = inconclusive; nt = no result shown; ! = not active in a repeat; [ ] = dose if it differs, or a comment. Unless noted, calls come from the whole dose curve; as a rule, active = well fitted curve in the direction sought with a large enough effect; inconclusive = small, poorly fitted or top-dose-only effect, or another doubt; inactive = no such curve, though single readings can be large; an effect the other way counts as inactive or inconclusive.

SMILES	ClpP mod	RORgamma inh	Epigenetic reg	VP16 counter	PINK1 expr mod	Sfp PPTase inh	Sfp PPTase conf	others
CC[C@H](C)[C@@H](NC(=O)O[C@H]1C(=O)c2ccc(OC)cc2O[C@@H]1c1ccc2c(c1)OCO2)C(=O)OC	nt	8%	0%	1%	nt	-1%	nt
CN(C)CC(C)(C)CNC(=O)c1ccc(Cc2nc3ccccc3[nH]2)cc1	nt	nt	-3%	nt	nt	nt	nt
CC(NC(=O)c1sc2cc([N+](=O)[O-])ccc2c1Cl)C(C)(C)C (stereo not drawn)	1%	?	0%	13µM*	23%	7.9µM*	0.53µM*	Sfp PPTase gel=0.69µM*
COc1ccc(-c2nc(NC(=O)c3ccccc3)sc2-c2ccc([N+](=O)[O-])cc2)cc1	1%	-18%	-3%	6%	-1%	12%	nt
CCOc1ccccc1-n1ccnc(NCc2ccc(F)cc2)c1=O	-11%	nt	-1%	nt	-1%	nt	nt
Cc1ccc(/C=N\NC(=O)C2COc3cc4ccccc4cc3O2)o1 (stereo not drawn)	-1%	-2%	-1%	-3%	2%	16%	nt
COc1ccc(-c2nnc(-c3cccs3)o2)cc1OC	32µM*	29%[0.365 µM]	0%	nt	-3%[38.3 µM]	13%	nt
COC(=O)c1sc2ccccc2c1N	5%	-3%	3%	?	-1%	14µM*	47µM*
COc1ccc(C(=O)Nc2cccc(-c3nc4cccnc4s3)c2C)c(OC)c1	2%	nt	1%	nt	0%	nt	nt
O=C(Nc1ccccc1)Oc1ccc[nH]c1=O	-4%	25%	-6%	-14%	1%	6.3µM*	21µM*	Sfp PPTase gel=i
N#C/C(=C/c1ccc(N2CCCCCC2)o1)c1cccc(F)c1	-2%	1%	?	?	8.9µM*	0.56µM*	21µM*	Sfp PPTase gel=?
O=C(Nc1nnc(COc2ccc(Cl)cc2)s1)c1ccco1	1%	-12%	-1%	-4%	-1%	7.1µM*	5.9µM*
COc1ccccc1N1CCN(C(=O)c2cnn(-c3ccc(F)cc3F)c2C2CCNCC2)CC1	-2%	nt	-1%	nt	-3%	nt	nt
CCOC(=O)c1nc(NCc2ccccc2)sc1C	nt	30%	nt	0%	1%	8.9µM*	8.3µM*
CCCN1CNc2c(c(=O)[nH]c(=S)n2CCc2ccc(OC)cc2)C1	0%	nt	nt	nt	-1%	nt	nt
CSc1ccc(CCNC(=O)c2cc3cc4cc(C)ccc4nc3s2)cc1	-2%	nt	3%	nt	0%	nt	nt
CCOc1ccccc1C=NNC(=O)C(=O)NN=Cc1ccccc1OCC	-2%	nt	nt	nt	19%	nt	nt
Cc1ccc2c(c1)c(N=Nc1ccc([N+](=O)[O-])cc1)c(O)n2C	1%	0%	nt	-2%	2%	18%	nt
Cc1ccc2c(c1)c1c(c(=O)n(Cc3ccccc3)c(=O)n1CC(=O)NCc1ccccc1Cl)n2C	?	nt	1%	nt	3%	nt	nt
Cc1ccc(C(=O)NC(=S)Nc2ccc(-c3ccc(CO)o3)cc2)cc1	nt	?	14%	-17%	2%	7.1µM*	8.3µM*
CN1CCN(C(=S)c2ccc(Br)cc2)CC1	nt	?	-1%	-20%	4%	1.3µM*	13µM*
CN(CCCN1c2ccccc2CCc2ccccc21)CC(=O)c1ccc(Cl)cc1	nt	8%	nt	-3%	nt	50µM*	37µM*	Sfp PPTase gel=i
CCOc1c2ccc(C(=O)NCc3ccco3)cc2nn1CC	4%	-2%	-1%	0%	0%	-3%	nt
COc1ccc(N(Cc2cccs2)C(=O)c2ccccc2C)cc1	0%	nt	-2%	nt	6%	nt	nt
CN(C)CCCN1c2ccccc2CCc2ccc(Cl)cc21	-1%	?	-2%	-4%	2%	56µM*!	?	Sfp PPTase gel=i
SMILES	ClpP mod	RORgamma inh	Epigenetic reg	VP16 counter	PINK1 expr mod	Sfp PPTase inh	Sfp PPTase conf	others
CC(C)CC1c2[nH]c3ccccc3c2CCN1CCCn1cccn1 (stereo not drawn)	nt	22%	0%	5%	3%	7%	nt
CCc1cccc(NC(=O)Cn2c(=O)n(CCc3ccc(OC)c(OC)c3)c(=O)c3ccccc32)c1	?	nt	2%	nt	4%	nt	nt
N#Cc1cc(-c2ccccc2)nc(NN)n1	nt	?	-2%	-19%	1%	2%	nt
Cc1ccc(-c2cc(NC(=O)C(C)Oc3ccccc3F)on2)cc1 (stereo not drawn)	0%	nt	-2%	nt	0%	nt	nt
O=c1[nH]/c(=C/c2ccc3c(c2)OCO3)c(=O)[nH]/c1=C/c1ccc2c(c1)OCO2	0%	nt	nt	nt	nt	nt	nt
Cc1ccc(C)c(NC(=O)N2CCN3CCCCC3C2)c1 (stereo not drawn)	2%	nt	0%	nt	-1%	nt	nt
CN(C)CCCNC(=O)c1ccc(-c2nc(-c3ccc(Cl)cc3)cs2)cc1	?	-84%	-1%	?	-2%	25µM*	59µM*	Sfp PPTase gel=i
O=S1(=O)CCO[C@H]2CCCC[C@@H]2N1Cc1ccc(Cl)cc1	1%	nt	nt	nt	nt	nt	nt
COc1ccccc1NC(=O)c1c(NC(=O)CCC(=O)O)sc2c1CCCCC2	-3%	-14%	0%	-28%	-1%	10µM*	21µM*
O=C(CN1C(=O)CC(c2ccco2)Sc2ccccc21)Nc1ccccc1F (stereo not drawn)	0%	?	0%	-7%	6%	16µM*	21µM*
Cc1ccc2c(c1)C(N1CCCC1=O)CC(c1ccco1)N2 (stereo not drawn)	?	?	2%	?	-1%	40µM*	26µM*	Sfp PPTase gel=i
CN(C)c1ccc(C(=S)N2CCN(Cc3ccccc3)CC2)cc1	2%	13µM*	0%	-4%	-2%	2.2µM*	12µM*
Cc1ccc(C(=O)C(OC(=O)CNC(=O)COc2ccccc2C)c2ccccc2)cc1 (stereo not drawn)	1%	nt	nt	nt	0%	nt	nt
CCCS(=O)(=O)c1c(S(=O)(=O)CCC)c2c(N)cccn2c1C(=O)c1ccc(Br)cc1	1%	29%	0%	-2%	-2%	-24%	nt
CC(C)[C@H](NC(=O)OC(C)(C)C)c1nnc(S(=O)(=O)Cc2c(F)cccc2Cl)o1	7%	4.5µM*	?	5µM*	6.3µM*	14µM*	30µM*	Sfp PPTase gel=?
O=C(Nc1ccccn1)c1ccc(Br)c(S(=O)(=O)N2CCCCC2)c1	13µM*	21%	0%	-4%	2%	18%	nt
CC1(C)Cc2c(sc3nc(SCC(=O)O)[nH]c(=O)c23)CO1	-9%	15%[10 µM]	6%	2%	4%[38.3 µM]	10%	nt
Cc1cc(C)c(C)c(OCCCOc2cccc3cccnc23)c1	0%	?	3%	-94%	1%	71µM*	nt
CNS(=O)(=O)c1cn(CC(=O)N2CCN(c3ccc(Cl)cc3)CC2)cc1S(=O)(=O)NC	1%	nt	0%	nt	1%	nt	nt
O=C(O)c1ccccc1/C=N/Nc1nc(N2CCCCC2)nc(N2CCCCC2)n1	nt	-25%	0%	-1%	nt	14%	nt
Cc1ccccc1NC(=O)CSc1nnc(-c2ccco2)c(-c2ccco2)n1	0%	18%	13%	-2%	0%	10µM*	6.6µM*
COc1cc(-c2nnc(SCC(=O)NCc3ccccc3Cl)o2)cc(OC)c1OC	-2%	nt	3%	nt	0%	nt	nt

Source: PubChem
